Test results from PubChem BioAssay (NCI).
This is part of a sample that, as a whole, favours compounds with a hit. Of some 83,000 tested, about 20% had one in any assay.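 Treatment: one concentration, 48 hours, 96-well format. Scoring: percent growth, with anything below 10 considered active.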 The source made the active and inactive calls.

Legend:
Test in all cases: NCI-60 one-dose screen, 48 h (100 = growth as untreated, 0 = no growth, -100 = all killed)
Conditions in all cases: 10 µM unless noted
SK-MEL-2 melanoma = test system: SK-MEL-2 melanoma
EKVX NSCLC = test system: EKVX NSCLC
SN12C renal = test system: SN12C renal
UO-31 renal = test system: UO-31 renal
TK-10 renal = test system: TK-10 renal
ACHN renal = test system: ACHN renal
CAKI-1 renal = test system: CAKI-1 renal
A498 renal = test system: A498 renal
CCRF-CEM leukemia = test system: CCRF-CEM leukemia
MOLT-4 leukemia = test system: MOLT-4 leukemia

Measured: growth

Nc1ncnc2c1N=C(c1ccc(Cl)cc1)CC(c1cccc(Nc3ccnc4cc(Cl)ccc34)c1)N2 (stereo not given)
active: CCRF-CEM leukemia 4%
inactive: SK-MEL-2 melanoma 76.6% | EKVX NSCLC 59.4% | SN12C renal 67.1% | UO-31 renal 47.2% | TK-10 renal 117% | ACHN renal 84.2% | CAKI-1 renal 65.7% | A498 renal 51.1% | MOLT-4 leukemia 12.3%

CCOc1ccc(NC(=O)Nc2ccc(OCC)cc2)cc1
inactive: SK-MEL-2 melanoma 121% | EKVX NSCLC 108% | SN12C renal 104% | UO-31 renal 95.2% | TK-10 renal 107% | ACHN renal 116% | CAKI-1 renal 103% | A498 renal 104% | CCRF-CEM leukemia 107% | MOLT-4 leukemia 99.3%

Cc1cc(C)c2c(c1)N(C)c1ncnc(-n3c(C)nc4cc(C)ccc43)c1CC2C (stereo not given)
inactive: SK-MEL-2 melanoma 46.7% | EKVX NSCLC 45.2% | SN12C renal 62.3% | UO-31 renal 39% | TK-10 renal 53.3% | ACHN renal 39.4% | CAKI-1 renal 37.3% | CCRF-CEM leukemia 21.6% | MOLT-4 leukemia 27.8%
active: A498 renal 0.985%

COC(=O)c1nc(-c2ccccc2)oc1S(=O)(=O)N1CCCC(C)C1 (stereo not given)
inactive: SK-MEL-2 melanoma 96.7% | EKVX NSCLC 100% | SN12C renal 84.4% | UO-31 renal 65.7% | TK-10 renal 50.6% | ACHN renal 66.7% | CAKI-1 renal 92.6% | A498 renal 92.9%
active: CCRF-CEM leukemia 1.21% | MOLT-4 leukemia 6.09%

Cc1c(C(C)(C)O)cn2ncnc(Oc3ccc(NC(=O)Nc4ccc(Cl)c(C(F)(F)F)c4)c(F)c3)c12
inactive: SK-MEL-2 melanoma 94.7% | EKVX NSCLC 56.3% | SN12C renal 57.6% | UO-31 renal 69.9% | TK-10 renal 85.1% | ACHN renal 39.5% | CAKI-1 renal 47.9% | A498 renal 29.5% | CCRF-CEM leukemia 29.2% | MOLT-4 leukemia 32.2%

CCCCO[C@@H]1C=C2[C@H]3CC(C)(C)C(=O)C[C@]3(C(=O)O[C@@H]3O[C@H](CO[C@@H]4O[C@H](CO)[C@@H](OC5OC(C)C(O)C(O)C5O)[C@H](O)[C@H]4O)[C@@H](O)[C@H](O)[C@H]3O)CC[C@@]2(C)[C@]2(C)CC[C@H]3C(C)(C)C(=O)CC[C@]3(C)[C@@H]12 (stereo not given in full)
inactive: SK-MEL-2 melanoma 64.3% | EKVX NSCLC 87.1% | SN12C renal 81.2% | UO-31 renal 19.4% | TK-10 renal 61.6% | ACHN renal 22.9% | CAKI-1 renal 50.8% | A498 renal 93.9% | CCRF-CEM leukemia 43.3% | MOLT-4 leukemia 51.5%

Cc1ccc2nc(-c3ccc(C(=O)N/N=C/c4ccc([N+](=O)[O-])cc4)cc3)[nH]c2c1
inactive: SK-MEL-2 melanoma 116% | EKVX NSCLC 108% | SN12C renal 106% | UO-31 renal 86.4% | TK-10 renal 127% | ACHN renal 104% | CAKI-1 renal 97.4% | A498 renal 82.8% | CCRF-CEM leukemia 95.3% | MOLT-4 leukemia 93.4%

CNCCCNc1nc2ccccc2c2c(=O)c3cc(Cl)ccc3sc12
active: UO-31 renal 7.83% | MOLT-4 leukemia -42%
inactive: SK-MEL-2 melanoma 95.3% | EKVX NSCLC 76.7% | SN12C renal 24.9% | TK-10 renal 68.9% | ACHN renal 13.3% | CAKI-1 renal 43.8% | A498 renal 76.2% | CCRF-CEM leukemia 12.3%

COc1cc([C@@H](CCO)C[C@H](C)c2ccc3ccccc3c2)cc(OC)c1OC
inactive: SK-MEL-2 melanoma 16.1% | EKVX NSCLC 49.1% | SN12C renal 42.2% | UO-31 renal 44.2% | TK-10 renal 49.3% | ACHN renal 43.6% | CAKI-1 renal 28.8% | A498 renal 25.3% | CCRF-CEM leukemia 21.6% | MOLT-4 leukemia 25.7%

O=C(C1=Cc2cc3ccccc3n2Cc2cnnn21)c1ccc(F)cc1
inactive: SK-MEL-2 melanoma 103% | EKVX NSCLC 96.2% | SN12C renal 97.6% | UO-31 renal 88.6% | TK-10 renal 107% | ACHN renal 103% | CAKI-1 renal 90.9% | A498 renal 79.9% | CCRF-CEM leukemia 97.8% | MOLT-4 leukemia 89%

C[C@H]1[C@H](C)CC[C@]2(C(=O)NCCNCCN)CC[C@]3(C)C(=CC[C@@H]4[C@@]5(C)CCC(=O)C(C)(C)[C@@H]5CC[C@]43C)[C@H]12
active: CCRF-CEM leukemia -11.7% | MOLT-4 leukemia -9.76%
inactive: SK-MEL-2 melanoma 91.4% | EKVX NSCLC 79.4% | SN12C renal 68.2% | UO-31 renal 60.3% | TK-10 renal 74% | ACHN renal 77.1% | CAKI-1 renal 61.5% | A498 renal 75%

c1ccc2cc(Cn3cc(CSc4nc5ccccc5s4)nn3)ccc2c1
inactive: SK-MEL-2 melanoma 90.6% | EKVX NSCLC 101% | SN12C renal 94.5% | UO-31 renal 77.6% | TK-10 renal 102% | ACHN renal 99.3% | CAKI-1 renal 83.3% | A498 renal 97.3% | CCRF-CEM leukemia 97.2% | MOLT-4 leukemia 96.4%

CNC(=O)NCC1OC(n2cnc3c(NC(=O)Nc4ccccc4)ncnc32)C2OC(=O)CC12 (stereo not given)
inactive: SK-MEL-2 melanoma 70% | EKVX NSCLC 102% | SN12C renal 113% | UO-31 renal 64.2% | TK-10 renal 99.3% | ACHN renal 94.9% | CAKI-1 renal 100% | A498 renal 93.7% | CCRF-CEM leukemia 94.1% | MOLT-4 leukemia 69.7%
